# Measured values: PubChem BioAssay AID624381 (The Scripps Research Institute Molecular Screening Center, 2012)
# The campaign covered roughly 2,300 compounds. About 430 (19%) were called active. A selection follows. Unmarked numbers belong to inactive results.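 Rule for the calls: active = mean activation across triplicates above the hit threshold derived in the original primary screen (cut at about 15% in these data); inactive = the rest.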
# Target: 5-hydroxytryptamine receptor 2A (Mus musculus) (UniProt P35363)
# Assay: mouse HTR2A agonists, beta-arrestin recruitment, confirmation, cell-based, luminescence, CHO-K1 PathHunter, triplicate (AID 624381)
# Conditions: at 7.6 µM, stronger effect = higher value, DMSO 0%, 30 µM serotonin 100%
# 5-hydroxytryptamine receptor 2A (Mus musculus), sequence (P35363 whole entry, looked up): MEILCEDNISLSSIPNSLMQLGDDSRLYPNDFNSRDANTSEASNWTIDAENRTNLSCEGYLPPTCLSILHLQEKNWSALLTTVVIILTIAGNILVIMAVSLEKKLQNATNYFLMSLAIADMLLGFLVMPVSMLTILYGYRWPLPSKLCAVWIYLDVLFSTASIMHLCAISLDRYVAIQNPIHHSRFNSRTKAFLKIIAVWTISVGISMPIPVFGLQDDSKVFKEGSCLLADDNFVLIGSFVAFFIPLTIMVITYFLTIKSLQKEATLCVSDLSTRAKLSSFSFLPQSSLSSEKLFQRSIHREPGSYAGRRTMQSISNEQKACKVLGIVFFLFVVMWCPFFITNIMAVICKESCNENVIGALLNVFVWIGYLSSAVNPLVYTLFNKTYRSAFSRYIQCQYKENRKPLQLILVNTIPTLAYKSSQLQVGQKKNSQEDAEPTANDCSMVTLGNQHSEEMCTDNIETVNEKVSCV
row,SMILES,activation
1,COc1cccc(OC)c1OCCN1CCN(C(=O)c2ccco2)CC1,78.4% (active)
2,CC(=O)N1c2ccc(S(=O)(=O)N3CCC(C(=O)NC4CCCCC4C)CC3)cc2CC1C (stereo not drawn),-5.72%
3,O=C(c1ccncc1)N1CCN(c2ccc3ccccc3n2)CC1,17.1% (active)
4,O=C1CCc2cc(S(=O)(=O)N3CCC(C(=O)NCc4ccccc4Cl)CC3)ccc2N1,-6.01%
5,CN(C)[C@@H]1C(=O)C(C(N)=O)=C(O)[C@@]2(O)C(=O)C3=C(O)c4c(O)ccc(Cl)c4[C@@H](O)[C@H]3C[C@@H]12,40.1% (active)
6,Cc1cc(C(=O)OCC(=O)N2c3ccccc3NC(=O)C2(C)C)c(C)n1-c1ccccc1,-2.45%
7,COc1ccccc1Nc1nnc(SC(C)C(=O)NC2CC2)s1 (stereo not drawn),-1.26%
8,Cc1ccc(NC(=O)CSc2nnc(COc3ccccc3C)o2)cc1,-4.47%
9,COC(=O)[C@]12CCCCC=C1N(CCC1=CCCCC1)C(=O)[C@H](CC(=O)NCC1CCCCC1)C2,-5.33%
10,Cc1ccc2c(c1)NCC(C(=O)NC1CCC(C)CC1)O2 (stereo not drawn),-3.96%
11,Cc1c(C(=O)NCC2CC2)sc(=O)n1Cc1cccc(F)c1,-3.87%
12,CNCC(O)c1ccc(O)c(O)c1 (stereo not drawn),136% (active)
13,Cc1cc(C)n(S(=O)(=O)c2cccc([N+](=O)[O-])c2)n1,-4.03%
14,COc1ccc(C2c3[nH]c4ccccc4c3C[C@H]3C(=O)N(CC(C)C)CC(=O)N23)c(OC)c1 (stereo partly drawn),0.84%
15,Cc1ccc(C(=O)N/C(=C/c2cccs2)C(=O)N2CCCCC2)cc1,-4.44%
16,O=C(CNCc1cccs1)Nc1cc(S(=O)(=O)N2CCCC2)ccc1Cl,50.6% (active)
17,Cc1ccc(NC(=O)CCOc2ccccc2)cc1S(=O)(=O)Nc1ccccc1Cl,3.02%
18,O=C(O)C1C2C=CC(O2)C1C(=O)NCCc1cccc(Cl)c1 (stereo not drawn),4.65%
19,COC(=O)Cn1nc(-c2ccccc2)c2cc(Cl)ccc21,-5.87%
20,COC(=O)CC(=O)N1CCN(c2ccc(Cl)c(Cl)c2)CC1,13.8%

row,SMILES,activation
1,COc1ccc(/C=N/Nc2ccccc2C(=O)O)cc1,4.6%
2,COc1ccc(NS(=O)(=O)c2cc(C(=O)Nc3ccccc3C(=O)O)ccc2C)cc1,5.94%
3,O=C(c1ccco1)N1CCN(CCOc2ccccc2)CC1,34.5% (active)
4,CCOC(=O)[C@]12CCCC=C1N(Cc1ccc3c(c1)OCO3)C(=O)[C@H](CC(=O)NCc1cccs1)C2,-3.55%
5,Cc1ccccc1CSCC(=O)NC(=O)NC(C)(C)C,-3.39%
6,O=C(Cc1ccsc1)N1CCN(S(=O)(=O)c2cc(C(F)(F)F)cc(C(F)(F)F)c2)CC1,-3.88%
7,COc1ccccc1CN1CCN(Cc2cc(OC)c(OC)cc2OC)CC1,8.39%
8,Nc1c(N(Cc2ccco2)C(=O)c2cccc(F)c2)c(=O)[nH]c(=O)n1Cc1ccccc1,-0.68%
9,COc1ccc(C(C)=O)cc1COC(=O)Cn1cnc2ccccc2c1=O,2.93%
10,N#Cc1c(NC(=O)CCCl)sc2c1CCCCC2,0.58%
11,Cc1cccnc1C(NC(=O)C1CCN(Cc2ccc(Cl)c(Cl)c2)CC1)c1ccc(Cl)cc1 (stereo not drawn),-7.94%
12,Nc1cc(C(=O)N2CCN(c3ccccc3Cl)CC2)ccc1N1CC2CC(C1)c1cccc(=O)n1C2 (stereo not drawn),-1.89%
13,COCCN(Cc1cc2cc3c(cc2nc1Cl)OCO3)C(=O)c1cccc(C)c1,3.25%
14,Cc1ccc(CN2CCN(c3ncccn3)CC2)c(C)c1,118% (active)
15,COc1cccc(NC(=O)CSc2nnc(-c3cccnc3)o2)c1,-0.15%
16,CCn1c(SCC(=O)N2CCCC2=O)nc2ccccc21,-2.49%
17,N#CCSc1nn(-c2ccc(F)cc2)c(=S)s1,-4.94%
18,O=C1CC(c2cccc(Cl)c2)CC(O)=C1C=Nc1ccccc1 (stereo not drawn),-4.5%
19,CCCCn1c(N)c(N(CC(C)C)C(=O)CSc2ccc([N+](=O)[O-])cc2)c(=O)[nH]c1=O,0.81%
20,CCOCCCNC(=O)Cc1cc(=O)[nH]c(=O)[nH]1,-1.89%

row,SMILES,activation
1,C/C(=N\NC(=S)NC1CCCCC1)c1ccc(C)o1,29.7% (active)
2,CC(=O)c1ccc(OCC(=O)N(C)C2CCS(=O)(=O)C2)cc1 (stereo not drawn),-3.74%
3,N/C(=N\S(=O)(=O)c1cc(C(F)(F)F)cc(C(F)(F)F)c1)c1cccs1,-1.99%
4,C[C@@H]1ON(C)[C@H]2C[C@H]3c4cc(N5CCN(C)CC5)ccc4CCN3C(=O)[C@@H]12,4.65%
5,NNc1cccc(C=Cc2ccccc2)cc1=O,1.74%
6,O=C(Cc1ccccc1)n1nc(-c2ccccc2)nc1NCc1ccco1,4.58%
7,CCOC(=O)c1cc(-c2ccccc2C)n(Cc2cc(C)no2)n1,2.4%
8,CCOc1ccc(/C(O)=C2\C(=O)C(=O)N(c3ccc(OC)cc3)C2c2ccccc2[N+](=O)[O-])cc1 (stereo not drawn),1.71%
9,CC(Nc1ccccc1)c1cccnc1 (stereo not drawn),-3.04%
10,COc1ccc(-c2nc3cc([N+](=O)[O-])ccc3o2)cc1OC,-2.5%
11,O=C(Nc1cc(=O)[nH]c2ncnn12)c1ccccc1Cl,-5.17%
12,C/C(=N\NC(=O)COc1c(C)cccc1C)c1cccs1,-2.38%
13,C=C1C(=O)OC2C1CCC(C)=CCCC1(C)OC21 (stereo not drawn),-6.24%
14,Oc1ccc(CN2CCN(c3ncccn3)CC2)cc1,101% (active)
15,COc1ccc2[nH]cc(CCN3C(=O)c4ccc(C(=O)O)cc4C3=O)c2c1,-1.14%
16,Cc1cccc(CN2CCN(C3CN(Cc4ccccc4)S(=O)(=O)C3)CC2)c1 (stereo not drawn),8.09%
17,Cc1ccc2nc(-c3ccncc3)cc(C(=O)Nc3ccncc3)c2c1,12.6%
18,Cc1cc([N+](=O)[O-])ccc1NC1CCCC1,13.5%
